Assay outcomes as filed in PubChem.
D2 ag-1: D2 dopamine receptor (human) agonism; activation, % at 2 µM; 340,000 tested, 0.53% active; HEK293 T-REx D2 cells, calcium flux agonist mode; AID 485358;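 active means activation over 3 SD above normal in the single-dose calcium agonist read, cut at about 30% in these data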; further: 0% is about no effect
Target sequence (P14416 whole entry, looked up): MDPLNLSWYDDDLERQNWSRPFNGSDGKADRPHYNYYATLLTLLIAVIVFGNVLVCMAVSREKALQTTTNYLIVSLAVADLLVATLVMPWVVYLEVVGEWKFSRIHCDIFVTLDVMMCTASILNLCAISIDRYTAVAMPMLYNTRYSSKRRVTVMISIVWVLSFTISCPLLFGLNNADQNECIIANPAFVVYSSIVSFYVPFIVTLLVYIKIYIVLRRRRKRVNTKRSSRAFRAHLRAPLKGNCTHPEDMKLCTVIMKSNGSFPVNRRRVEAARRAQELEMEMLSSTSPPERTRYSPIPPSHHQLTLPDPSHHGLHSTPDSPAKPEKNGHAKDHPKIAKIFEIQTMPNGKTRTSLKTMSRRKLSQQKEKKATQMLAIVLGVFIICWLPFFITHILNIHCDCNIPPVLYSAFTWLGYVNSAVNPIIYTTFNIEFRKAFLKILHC
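Calcium-flux readout, 1 cycle/sec over 180 s following compound pin transfer, in inducible HEK293 Trex D2 cells (force-coupled); dopamine controls included. Positive calcium responses during this window marked compounds as potential agonists.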
D2 PAM-1: positively modulates the human D2 dopamine receptor allosterically; 340,000 tested, 0.34% active; HEK293 T-REx D2, calcium flux, EC20 dopamine potentiation; potentiation, % at 10 µM; AID 485347;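 active means potentiation over 3 SD above the plate norm, cut at about 30% in these data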; further: 0% is about no effect
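Tetracycline-induced HEK293 T-REx cells force-coupled to calcium signalling expressed D2; compounds were pin-added after a 10 s baseline, read kinetically 180 s, then an EC20 dopamine challenge followed with a further 180 s calcium read.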
D2 antag: D2 dopamine receptor (human) antagonism; P14416; HEK293 TREx D2 cells, calcium flux, dopamine EC80; inhibition, % at 10 µM; 340,000 tested, 2% active; AID 485344; in the data active means inhibition above about 30%; inactive means below that, where a call was filed; further: 0% is about no effect
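Antagonism is scored as inhibition of an EC80 dopamine-evoked calcium signal in a force-coupled, tetracycline-inducible HEK293 T-REx D2 line, with compound present 180 s before agonist.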
D2 ag-2: human D2 receptor agonism in beta-arrestin assay | activation, % (test concentration not listed) | 360,000 tested, 0.084% active | DiscoveRx PathHunter D2 beta-arrestin, luminescence, 90 min; 100% = 57 uM dopamine signal; in the data active means activation above about 40%; inconclusive means between about 15% and that limit
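Agonist mode: compounds alone added to overnight-plated D2 PathHunter cells for 90 min at 37 C, with 57 uM final dopamine (EC100) defining full response. Beta-arrestin recruitment detected by chemiluminescent reagent, read after 1 h at ambient temperature.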
D2 PAM-2: human D2 receptor positive allosteric modulation; P14416; DiscoveRx D2 beta-arrestin cells, luminescence, 90 min; 100% = 57 uM dopamine signal; potentiation, % (concentration not given with the values); 360,000 tested, 0.23% active; AID 624464; in the data active means potentiation above about 50%; inconclusive means mostly about 30% to 49%
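D2 cells co-treated with compound plus 50 nM dopamine (EC20) for 90 min at 37 deg C to detect potentiation. Beta-arrestin recruitment was read as enzyme-fragment luminescence after 1 h at ambient temperature. Full response was set by 57 uM dopamine.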
Starred values were filed as active, the others as inactive; ? = inconclusive; . = no result given. Shown are actives, neighbours in structure and some others; about 2.4% of the full set was active somewhere.

SMILES | D2 ag-1 | D2 PAM-1 | D2 antag | D2 ag-2 | D2 PAM-2
CCN(CC)CCn1c(NC(=O)c2ccc(C(F)(F)F)cc2)nc2ccccc21 | -1 | -31 | 88* | -4 | -26
O=C(CCc1nc2ccccc2c(=O)[nH]1)Nc1ccc(F)cc1 | -1 | -4 | 16 | -1 | -21
O=c1[nH]c(/C=C/c2ccc3c(c2)OCO3)c([N+](=O)[O-])c(=O)[nH]1 | 3 | -8 | -3 | . | .
Cc1ccc(/C=N\NC(=O)CCc2n[nH]c(=O)[nH]c2=O)o1 | 0 | 50* | 9 | 8 | -5
c1ccc(-c2cnn3c(-c4ccccc4)c(-c4ccccc4)nc3n2)cc1 | 137* | -12 | 39* | -3 | -9
COP(=O)(OC)C(Nc1ccc(C)cc1)c1ccc(Br)cc1 (configuration not stated) | . | . | . | -6 | -3
COc1ccc(NC(=S)N2CCC(N(C)CC3CCCO3)CC2)cc1 (configuration not stated) | -3 | 13 | 30* | 0 | -6
Cc1ccc(C)c(N2CCN(C(=O)c3cc(C)nc4c3c(C)nn4-c3ccccc3)CC2)c1 | 1 | 6 | . | . | .
CCOc1ccccc1N1CCN(C(=O)c2ccccc2SCC(=O)N2CCCC2)CC1 | -1 | -1 | 19 | 2 | -6
COc1cc(NC(=O)C2CCC(=O)N2S(=O)(=O)c2ccc(C)cc2)cc(OC)c1 (configuration not stated) | 0 | -13 | 5 | 3 | -10
Cc1ccc(C)c(N2N=C(C(=O)O)CCC2=O)c1 | 0 | -8 | 6 | 1 | -2
Fc1ccc2c(c1)Sc1ccc(Cl)cc1CC2N1CCN(CCC2OCCO2)CC1 (configuration not stated) | . | . | . | -8 | -25
COCCNc1nc(-c2ccccc2)nc2ccccc12 | 1 | 8 | -6 | 7 | -2
O=C(CSc1ccc(F)cc1)Nc1ccc2c(c1)C(=O)NC2=O | . | . | . | -8 | -3
CC(=O)Nc1sc(/C(C#N)=C\c2cccc(Cl)c2)nc1-c1ccc(C)cc1 | 61* | -14 | 30* | 0 | 6
CN1CCC/C1=C/C=C1\SC(=S)NC1=O | 50* | 6 | 8 | -6 | -31
N/C(=N\OC(=O)c1ccc(Br)cc1)c1ccccc1 | 0 | 2 | -6 | 6 | 13
O=C(NC1CCN(Cc2ccccc2)CC1)c1ccc(Cl)cc1Cl | 1 | -20 | 61* | 1 | -86
N/C(Cc1ccc(Cl)c(Cl)c1)=N\OC(=O)c1cccs1 | 1 | -3 | -18 | 15 | 81*
CN(Cc1nc(-c2ccccn2)no1)S(=O)(=O)c1ccccc1 | 4 | . | 37* | -1 | 13
N#Cc1c(NCCO)nc(NCc2ccccc2)c2c1CCN(Cc1ccccc1)C2 | 0 | -6 | -16 | 1 | -1
C/C(Cc1ccccc1)=N\NC(=O)CNC(=O)COc1ccccc1 | 0 | 0 | 25 | 0 | 1
CCCN1C(=O)/C(=C/c2ccc(N3CCCC3)c(C)c2)NC1=S | . | . | . | -3 | -9
COc1ccc(OC)c(CN2CCN(Cc3cc(=O)oc4cc(O)ccc34)CC2)c1 | 1 | -26 | 34* | 0 | -17
COc1ccc(Cc2nc3ccc(C(=O)N4CCC[C@H]4CO)cc3o2)cc1 | 2 | -2 | -8 | -1 | 0
SMILES | D2 ag-1 | D2 PAM-1 | D2 antag | D2 ag-2 | D2 PAM-2
COc1ccc(NC(=O)CCCCC(=O)Nc2ccc(OC)cc2OC)c(OC)c1 | . | . | . | -2 | -2
COc1ccc(OC)c(C(=O)NC(CC(N)=O)c2ccc(N3CCN(c4ccccc4)CC3)c([N+](=O)[O-])c2)c1 (configuration not stated) | -1 | 7 | -4 | -6 | -13
COc1ccc(CN2CCN(Cc3cc4ccccc4o3)CC2CCO)c(F)c1 (configuration not stated) | 10 | 3 | 13 | -5 | -7
N/C(=N\OC(=O)c1ccc(Cl)cc1Cl)c1ccccc1 | -1 | -1 | 15 | ? | ?
Cc1ccc(NS(=O)(=O)c2ccc3c(c2)C(=O)c2ccccc2C3=O)c(C)c1 | 0 | 3 | 0 | 5 | 81*
Cc1ccc(-c2nnc(N3CCN(C(=O)CSc4ncn[nH]4)CC3)c3ccccc23)cc1 | 3 | . | 47* | 0 | -3
COC(=O)C1=C(C)NC2=C(C(=O)CC(C)(C)C2)C1c1ccccn1 (configuration not stated) | 1 | 33* | -7 | 0 | 3
CCN(CC)C(=O)Cn1c(=O)n(CC(=O)N2CCCCC2)c(=O)c2sccc21 | 0 | -1 | 33* | -2 | 6
O=C(NCc1nc(-c2ccc(Cl)cc2)no1)c1ccco1 | 0 | 12 | 34* | 0 | -1
COc1cc(OC)c(NC(=O)c2cc3ccccc3cc2O)cc1Cl | . | . | . | 4 | 20
Cc1ccc2c(c1)C1CN(C)CCC1N2Sc1ccccc1[N+](=O)[O-] (configuration not stated) | -2 | -22 | 43* | -8 | -19
COC(=O)[C@H](CC(C)C)NS(=O)(=O)c1ccccc1 | -2 | 3 | 17 | -2 | -9
CCOc1cc(/C=C2\CCCc3c2nc2ccccc2c3C(=O)O)ccc1OC | 87* | -27 | 38* | -2 | 6
Oc1sc(C=Nc2ccc(F)cc2)c2ccccc12 | -1 | 6 | -9 | -1 | ?
COc1ccccc1OC(=O)C1CC(=O)N(c2ccc(Cl)cc2)C1 (configuration not stated) | -2 | 34* | 0 | 1 | 10
O=C(CCCCl)N1CCc2[nH]c3ccccc3c2C1 | 19 | -17 | 32* | 10 | -26
Fc1ccc(-c2cc(-c3ccccc3)c3c(n2)-c2cc(F)ccc2OC3)cc1 | -1 | -2 | . | . | .
COCC1CCN(Cc2cn(-c3ccccc3F)nc2-c2cc(C)sc2C)CC1 | -1 | -17 | 73* | -7 | -10
CCOc1ccccc1NC(=O)CN1C(=O)COc2ccc(S(=O)(=O)N3CCCCCC3)cc21 | -1 | 3 | . | . | .
Cc1ccc(C(=O)NC2CCCCC2)cc1 | 0 | -12 | 62* | 1 | -11
COC(=O)c1nn(-c2cccc(C)c2)c2nnc(Cc3ccccc3)c(=O)n12 | 0 | -12 | 63* | 5 | 11
CCOC(=O)COn1c(-n2nc(C)cc2C)nc2ccccc2c1=O | -4 | -8 | 33* | -2 | -3
